Targets with a hit are over-represented here; the source holds about 8,800 in all. About 0.5% of all pairs of compound and target were hits. A number with no mark means an inactive call.
What was measured:
Experiment in all cases: log2 fold change, soluble protein after heating vs DMSO (PISA); higher = thermal stabilisation; K562 lysate, 10 uM; active = over 0.2 and 3.5 SD of the protein, either way, in both replicates (recomputed)
[1] = compound: C1=CC=C(C=C1)[C@H](COC2=CC3=C(C=C2)NC(=O)N3)NC(=O)C4=CC=CN(C4=O)CC5=CC(=C(C=C5)F)F
Procedure, shortened: (§1)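 Log-two fold change in thermal stability relative to solvent controls is reported from duplicates. For each sample, crude K562 extract from dounce-homogenised pellets in PBS pH 7.4 with 1 mM MgCl2, at 1 mg/mL protein, was treated with 10 μM compound for 30 min. Aliquots heated for 3 min across 48°C-58°C were pooled, brought to 0.5% NP-40 at 4°C and cleared at 21,000xg for 90 min. The supernatant was quantified by TMTpro 16plex LC-MS/MS with channel sums equalised.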

[2] = compound: CC1=C(SC2=C1C(=N[C@H](C3=NN=C(N32)C)CC(=O)N)C4=CC=C(C=C4)Cl)C
Procedure, shortened: as §1

[3] = compound: CC1=C2C(=CC=C1)N=C(N(C2=O)C3=CC=CC=C3C)CN4C=NC5=C(N=CN=C54)N
Procedure, shortened: as §1

[4] = compound: Cc1sc2c(c1C)C(c1ccc(Cl)cc1)=N[C@@H](CC(=O)OC(C)(C)C)c1nnc(C)n1-2
Procedure, shortened: as §1

[5] = compound: c1ccc([C@@H]2C[C@H]2NC2CCNCC2)cc1
Procedure, shortened: as §1

Chain of UniProt Q8NFF5 (Q8NFF5 whole entry, looked up): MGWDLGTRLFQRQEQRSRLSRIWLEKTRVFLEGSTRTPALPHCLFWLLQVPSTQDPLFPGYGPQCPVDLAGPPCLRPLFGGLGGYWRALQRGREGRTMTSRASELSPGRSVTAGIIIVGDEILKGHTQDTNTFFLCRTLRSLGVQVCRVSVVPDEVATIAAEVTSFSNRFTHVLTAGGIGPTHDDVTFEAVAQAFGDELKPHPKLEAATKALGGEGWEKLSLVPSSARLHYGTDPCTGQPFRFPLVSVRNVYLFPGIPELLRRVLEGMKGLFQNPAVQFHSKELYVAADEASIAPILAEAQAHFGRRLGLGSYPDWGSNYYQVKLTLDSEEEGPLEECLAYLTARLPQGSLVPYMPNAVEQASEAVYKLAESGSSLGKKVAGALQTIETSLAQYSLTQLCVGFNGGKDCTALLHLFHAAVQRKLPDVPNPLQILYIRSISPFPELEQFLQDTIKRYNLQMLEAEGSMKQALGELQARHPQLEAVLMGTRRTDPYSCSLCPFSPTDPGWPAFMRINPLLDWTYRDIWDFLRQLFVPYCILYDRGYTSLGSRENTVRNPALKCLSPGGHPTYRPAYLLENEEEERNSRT
Chain of UniProt Q9HCG7 (Q9HCG7 whole entry, looked up): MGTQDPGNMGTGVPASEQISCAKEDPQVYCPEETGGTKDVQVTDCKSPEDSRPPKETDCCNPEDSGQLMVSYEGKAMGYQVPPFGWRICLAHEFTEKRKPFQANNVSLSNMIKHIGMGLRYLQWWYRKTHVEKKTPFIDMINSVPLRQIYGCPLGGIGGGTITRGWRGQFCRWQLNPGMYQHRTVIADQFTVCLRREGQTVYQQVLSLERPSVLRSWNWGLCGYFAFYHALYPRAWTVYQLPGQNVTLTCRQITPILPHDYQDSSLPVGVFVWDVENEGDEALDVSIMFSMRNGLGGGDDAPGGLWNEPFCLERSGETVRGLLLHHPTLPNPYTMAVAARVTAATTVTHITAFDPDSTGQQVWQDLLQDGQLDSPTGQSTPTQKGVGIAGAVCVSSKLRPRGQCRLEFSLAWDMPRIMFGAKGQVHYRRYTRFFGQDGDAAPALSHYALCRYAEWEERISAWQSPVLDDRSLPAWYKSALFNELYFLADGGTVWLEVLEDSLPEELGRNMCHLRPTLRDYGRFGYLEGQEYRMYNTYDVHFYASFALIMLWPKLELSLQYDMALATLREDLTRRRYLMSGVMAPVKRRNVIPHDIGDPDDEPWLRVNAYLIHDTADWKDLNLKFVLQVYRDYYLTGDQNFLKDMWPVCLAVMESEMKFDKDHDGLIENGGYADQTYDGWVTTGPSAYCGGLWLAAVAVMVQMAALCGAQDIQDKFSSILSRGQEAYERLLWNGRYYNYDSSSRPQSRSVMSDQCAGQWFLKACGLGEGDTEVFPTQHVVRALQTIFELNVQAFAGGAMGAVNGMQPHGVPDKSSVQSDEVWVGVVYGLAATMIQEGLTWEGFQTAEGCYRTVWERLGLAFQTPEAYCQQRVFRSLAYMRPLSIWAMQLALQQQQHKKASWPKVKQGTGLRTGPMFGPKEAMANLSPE
Chain of UniProt Q92889 (Q92889 whole entry, looked up): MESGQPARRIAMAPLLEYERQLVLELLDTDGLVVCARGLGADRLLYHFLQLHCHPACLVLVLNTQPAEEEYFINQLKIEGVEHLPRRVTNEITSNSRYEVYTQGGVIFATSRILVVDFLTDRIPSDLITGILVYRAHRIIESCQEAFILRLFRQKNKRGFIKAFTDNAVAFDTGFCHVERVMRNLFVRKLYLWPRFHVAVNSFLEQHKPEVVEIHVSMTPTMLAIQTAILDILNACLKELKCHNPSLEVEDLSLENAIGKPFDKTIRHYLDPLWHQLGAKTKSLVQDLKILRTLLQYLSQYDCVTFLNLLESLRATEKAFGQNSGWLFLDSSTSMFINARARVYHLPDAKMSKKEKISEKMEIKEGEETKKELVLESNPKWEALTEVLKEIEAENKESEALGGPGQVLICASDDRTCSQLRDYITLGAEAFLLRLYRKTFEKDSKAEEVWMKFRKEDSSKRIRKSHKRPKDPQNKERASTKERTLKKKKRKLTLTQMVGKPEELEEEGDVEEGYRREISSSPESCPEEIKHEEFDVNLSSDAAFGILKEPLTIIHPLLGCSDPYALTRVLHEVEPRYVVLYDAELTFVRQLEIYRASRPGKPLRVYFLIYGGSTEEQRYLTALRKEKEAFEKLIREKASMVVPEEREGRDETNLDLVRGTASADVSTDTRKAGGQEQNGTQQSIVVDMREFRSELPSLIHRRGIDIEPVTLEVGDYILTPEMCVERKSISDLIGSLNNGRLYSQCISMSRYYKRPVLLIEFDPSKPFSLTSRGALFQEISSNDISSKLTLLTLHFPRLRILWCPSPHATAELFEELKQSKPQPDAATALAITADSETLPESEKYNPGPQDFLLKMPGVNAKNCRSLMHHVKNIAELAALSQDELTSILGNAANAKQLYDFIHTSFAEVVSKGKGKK
Chain of UniProt P26378 (P26378 whole entry, looked up): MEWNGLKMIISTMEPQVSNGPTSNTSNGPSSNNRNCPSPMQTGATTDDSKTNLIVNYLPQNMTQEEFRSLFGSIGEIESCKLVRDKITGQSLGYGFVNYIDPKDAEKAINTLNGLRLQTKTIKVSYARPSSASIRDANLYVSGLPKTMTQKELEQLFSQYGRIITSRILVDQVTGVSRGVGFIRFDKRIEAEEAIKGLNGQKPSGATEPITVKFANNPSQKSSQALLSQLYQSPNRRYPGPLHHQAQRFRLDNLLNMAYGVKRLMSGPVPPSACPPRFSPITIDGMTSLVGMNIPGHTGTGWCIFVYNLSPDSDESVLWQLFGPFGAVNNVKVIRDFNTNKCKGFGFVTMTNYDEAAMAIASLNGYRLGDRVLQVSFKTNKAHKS
Chain of UniProt Q9UKR5 (Q9UKR5 whole entry, looked up): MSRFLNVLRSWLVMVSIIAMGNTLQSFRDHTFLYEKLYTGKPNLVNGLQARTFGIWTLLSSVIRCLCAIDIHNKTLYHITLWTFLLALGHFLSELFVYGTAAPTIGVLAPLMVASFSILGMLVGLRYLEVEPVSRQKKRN
Chain of UniProt Q9NZC3 (Q9NZC3 whole entry, looked up): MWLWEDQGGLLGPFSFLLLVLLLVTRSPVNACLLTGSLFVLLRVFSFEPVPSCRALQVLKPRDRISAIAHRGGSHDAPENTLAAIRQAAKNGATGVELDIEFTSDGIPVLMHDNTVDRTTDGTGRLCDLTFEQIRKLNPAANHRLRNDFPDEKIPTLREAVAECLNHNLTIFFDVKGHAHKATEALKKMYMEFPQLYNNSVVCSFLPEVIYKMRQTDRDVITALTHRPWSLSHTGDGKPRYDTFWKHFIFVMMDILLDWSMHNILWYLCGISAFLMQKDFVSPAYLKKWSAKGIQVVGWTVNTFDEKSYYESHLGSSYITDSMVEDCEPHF
Chain of UniProt P0C2W1 (P0C2W1 whole entry, looked up): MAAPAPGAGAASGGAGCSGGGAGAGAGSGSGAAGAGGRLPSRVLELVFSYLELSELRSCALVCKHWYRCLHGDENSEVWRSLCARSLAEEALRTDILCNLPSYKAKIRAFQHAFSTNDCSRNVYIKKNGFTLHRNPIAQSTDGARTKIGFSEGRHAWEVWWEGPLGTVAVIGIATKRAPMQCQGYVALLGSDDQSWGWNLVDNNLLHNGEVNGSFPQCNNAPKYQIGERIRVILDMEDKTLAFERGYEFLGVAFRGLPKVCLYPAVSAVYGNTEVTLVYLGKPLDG
Chain of UniProt Q9H8W3 (Q9H8W3 whole entry, looked up): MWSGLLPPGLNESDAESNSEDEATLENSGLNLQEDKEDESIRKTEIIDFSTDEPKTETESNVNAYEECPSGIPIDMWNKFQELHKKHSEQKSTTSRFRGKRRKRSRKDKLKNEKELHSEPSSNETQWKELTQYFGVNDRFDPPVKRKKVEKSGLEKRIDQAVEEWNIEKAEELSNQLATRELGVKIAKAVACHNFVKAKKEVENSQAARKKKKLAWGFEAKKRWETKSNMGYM
Chain of UniProt P28676 (P28676 whole entry, looked up): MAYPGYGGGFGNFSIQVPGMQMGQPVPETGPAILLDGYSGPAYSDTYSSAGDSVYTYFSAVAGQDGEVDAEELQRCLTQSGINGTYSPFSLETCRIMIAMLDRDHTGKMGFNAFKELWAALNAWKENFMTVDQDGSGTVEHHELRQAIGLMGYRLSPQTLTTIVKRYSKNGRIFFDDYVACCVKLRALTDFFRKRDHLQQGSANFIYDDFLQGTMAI

Target	log2 fold change [1]	log2 fold change [2]	log2 fold change [3]	log2 fold change [4]	log2 fold change [5]
FLAD1 (UniProt Q8NFF5)	0.006	0.032	0.011	0.017	0.022
ERCC4 (UniProt Q92889)	-0.038	0.036	0.043	-0.008	-0.305 (active)
GDE1 (UniProt Q9NZC3)	-0.085	-0.076	–	-0.067	0.394
FBXO45 (UniProt P0C2W1)	-0.079	-0.177	-0.004	–	0.053
FMNL2 isoform 3 (UniProt Q96PY5)	–	–	–	0.089	–
ELAVL4 (UniProt P26378)	–	–	0.018	-0.079	0.095
FAM204A (UniProt Q9H8W3)	–	–	-0.102	–	-0.035
EPN2 (UniProt I3L356)	0.12	-0.062	–	–	-0.235
GCA (UniProt P28676)	–	–	–	–	-0.095
GBA2 (UniProt Q9HCG7)	0.046	0.062	–	-0.094	-0.057
GAA (UniProt P10253)	-0.001	-0.077	-0.157	–	-0.024
FNDC3A (UniProt Q9Y2H6)	–	–	–	–	-0.136
ERG28 (UniProt Q9UKR5)	0.001	-0.053	–	-0.08	0.277
DST isoform 3 (UniProt Q03001)	-0.039	-0.033	–	–	0.586

From the supplement of paper PMC10849652
